Source: PubChem BioAssay AID485344 (National Center for Advancing Translational Sciences (NCATS), 2010)
The campaign covered roughly 340,000 compounds. About 6,900 (2%) were called active. This is one part of a sample in which actives are shown more often than they occur. Cut-off read from the data, not from the text of the source: active = inhibition above about 30%; inactive = below that, where a call was filed.

Biological target: D(2) dopamine receptor (Homo sapiens) (UniProt P14416)
Assay: HTS Assay for Allosteric Antagonists of the Human D2 Dopamine Receptor: Primary Screen for Antagonists; note: 0% is about no effect
Conditions: HEK293 TREx D2 cells, calcium flux, dopamine EC80; at 10 µM; active compounds read high
Summary of the method: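 In this primary screen, negative modulation is detected by tracking calcium flux after an EC80 dopamine challenge in inducible HEK293 T-REx D2 cells preexposed to test compound for 180 s.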

Sequence of D(2) dopamine receptor (Homo sapiens) (P14416 whole entry, looked up): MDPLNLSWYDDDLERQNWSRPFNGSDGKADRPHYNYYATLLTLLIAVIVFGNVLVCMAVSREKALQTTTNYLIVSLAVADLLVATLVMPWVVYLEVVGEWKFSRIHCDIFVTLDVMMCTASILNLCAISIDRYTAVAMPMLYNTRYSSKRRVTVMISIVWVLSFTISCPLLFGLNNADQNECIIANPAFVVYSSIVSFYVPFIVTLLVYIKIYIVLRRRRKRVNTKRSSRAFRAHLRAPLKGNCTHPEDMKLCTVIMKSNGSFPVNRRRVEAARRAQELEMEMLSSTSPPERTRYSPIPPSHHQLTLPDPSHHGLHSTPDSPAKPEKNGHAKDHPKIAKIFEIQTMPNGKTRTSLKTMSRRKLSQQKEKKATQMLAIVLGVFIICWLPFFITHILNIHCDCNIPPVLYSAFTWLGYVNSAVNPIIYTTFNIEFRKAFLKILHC

inhibition, inactive:
CC1(C)O[C@@H]2[C@H](O1)[C@@H](COS(=O)(=O)O)O[C@H]2n1cnc2c(=O)[nH]cnc21 10.8%
CCOC(=O)C(=O)Nc1nc(-c2ccccc2)c(CC)s1 8.31%
CCN(CC(=O)Nc1ccc(OC)cc1)C(=O)CSCc1ccc(C)cc1 7.06%
Cc1ccc(NC(=O)CN(C)C(=O)c2cccc(S(=O)(=O)N3CCCC3)c2)cc1 -2.36%
O=C(Nc1cc(S(=O)(=O)N2CCOCC2)ccc1OCC(F)(F)F)c1ccc(N2CCCC2=O)cc1 -14.2%
COc1ccc(CN2CCN(C(=O)c3cc(C4CC4)nn3-c3ccccc3)CC2)cc1F -4.93%
CCN(CC(=O)Nc1ccc(OC)cc1)C(=O)c1ccc(Cl)c(S(=O)(=O)N2CCCC2)c1 -15.2%
NS(=O)(=O)c1cc(C(=O)OCC(=O)NNC(=O)c2ccccc2)ccc1Cl 2.99%
COc1ccc(-c2nc(CN3CCN(c4ncccn4)CC3)c(C)o2)cc1C 0.804%
CC(C)n1ncc2c(C(=O)Nc3ccc(CC#N)cc3)cc(C3CC3)nc21 -20.3%
O=c1cc(CN2CCN(c3cccc(Cl)c3)CC2)c2cc3c(cc2o1)CCCC3 -7.58%
O=S(=O)(NCCc1ccccn1)c1cc(Cl)cc(Cl)c1O 0.268%
CC(C)CCN1CCN(C/C=C/c2ccco2)CC1CCO (stereo not drawn) -9.65%
COC(=O)CNS(=O)(=O)c1ccc(OC)cc1 6.78%
O=C(NC1CCCCC1)c1cc(C2CC2)on1 -9.03%
CC(C)CN(C(=O)c1ccc2c(c1)OCO2)C1CCS(=O)(=O)C1 (stereo not drawn) -6.59%
Cc1ccc(CNC(=O)c2cc(-c3ccccc3C)n(CC3CC(c4cccc([N+](=O)[O-])c4)=NO3)n2)cc1 (stereo not drawn) 6.93%
COc1ccccc1C(=O)NC(CCSC)C(=O)N1CCN(C/C=C/c2ccccc2)CC1 (stereo not drawn) 3.22%
O=C(Cc1ccc(-n2c(=O)[nH]c3ccccc3c2=O)cc1)N1CCN(c2cccc(Cl)c2)CC1 11.5%
COc1ccccc1C(=O)Nc1ccc(OCC(=O)N2CCCCC2)cc1 -21.7%
COc1ccc(CN2CCN(Cc3ccc(OC)c(OC)c3OC)CC2)cc1 -16%
COc1ccc(CCNC(=O)c2cnc(Cl)c(Cl)c2)cc1 2.2%
Cn1c(=O)[nH]c(=O)c2c1nc(CN(Cc1ccccc1)Cc1ccccc1)n2CCN1CCOCC1 10.3%
CSCCC(NC(=O)COc1ccccc1)C(=O)N(C)CC(=O)Nc1ccc(C)cc1 (stereo not drawn) -24.9%
CCCCC/C=C/C1=CC(=O)C[C@H](c2ccc(Cl)cc2)C1 3.21%
CCCCC(CCC(=O)Nc1ccc(C(=O)OCC)cc1)C(=O)O (stereo not drawn) 4.1%
O=C(COC(=O)c1cc(S(=O)(=O)N2CCOCC2)ccc1Cl)NCCc1ccccc1 -3.61%
CC(C(=O)NC1CCCC1)N1CCN(S(=O)(=O)c2ccccc2Cl)CC1 (stereo not drawn) 10.1%
CCOC(=O)C1=C(c2ccc(OC)cc2)C(=O)c2ccccc2C1=O -4.28%
CC1(C)CC(=O)C=C(c2cccc3c2Oc2ccccc2S3)C1 2.71%
O=C(Nc1ccccn1)C1CCN(S(=O)(=O)c2ccccc2)CC1 5.14%
Cc1c(C(=O)Nc2ccccn2)oc2ccc(Br)cc12 -19.8%
CCCCn1c(N)c(N(CCC(C)C)C(=O)COC(=O)c2cccnc2OCC)c(=O)[nH]c1=O -12.2%
Cc1ccc(N(C(=O)CC2NC(=O)NC2=O)C2(C(=O)NC3CCCC3)CCCCC2)cc1 (stereo not drawn) -9.9%
O=S(=O)(c1ccc(Br)cc1)c1nc(-c2ccccc2)oc1N1CCOCC1 15.8%
Cc1c(NC(=O)CN2C(=O)C(=O)N(Cc3ccccc3)C2=O)c(=O)n(-c2ccccc2)n1C -13.5%
COc1ccc(C(CNC(=O)c2cccc(S(=O)(=O)Nc3ccccc3Cl)c2)N2CCOCC2)cc1 (stereo not drawn) -9.15%
O=C(COc1ccccc1Cl)N1N=C(c2cccs2)CC1c1ccco1 (stereo not drawn) 5.49%
Cc1ccc(S(=O)(=O)N2CCCCC2)cc1NC(=O)[C@@H]1CCCN1C(=O)c1cccs1 -14.3%
CC(NC(=O)CN(C)S(=O)(=O)c1ccc(F)cc1)C1CC2CCC1C2 (stereo not drawn) 2.6%
COc1ccc(OCCCC(=O)Nc2cccc(S(=O)(=O)N3CCCCCC3)c2)cc1 -0.774%
CCOc1ncccc1C(=O)OCC(=O)c1c[nH]c2ccccc12 12.3%
CCOc1ccc(NC(=O)CN(C)C(=O)CCSc2ccc(F)cc2)cc1OCC -8.24%
O=C(CCCCn1c(=O)[nH]c2ccccc2c1=O)NCc1ccc2c(c1)OCO2 -1.23%
C/C(=N/NC(=O)CC(=O)N/N=C(\C)c1ccc([N+](=O)[O-])cc1)c1ccc([N+](=O)[O-])cc1 -6.92%
CCOc1ccc(C(=O)CCC(=O)Nc2ccncc2)cc1 -7.41%
CCC(=O)c1cc(F)ccc1OCC(=O)Nc1ccc2c(c1)OCCO2 -15.9%
CCOC(=O)N1CCN(Cc2nc3cc(NC(=O)CC)ccc3n2CC)CC1 3.26%
O=S(=O)(c1ccccc1)N(CC(O)CN1CCCCC1)c1ccccc1 (stereo not drawn) -13.9%
CCOc1c(OC)cc(C2C(C#N)=C(N)Oc3n[nH]c(-c4ccncc4)c32)cc1OC (stereo not drawn) -9.43%
CC1(NC(=O)CCS(=O)(=O)c2ccc(Cl)cc2)CCS(=O)(=O)C1 (stereo not drawn) 9.74%
CCOc1ccc(C(C)=O)cc1COC(=O)CN1C(=O)NC2(CCCC2)C1=O 5.14%
CCC(CC)C(=O)N1CCN(c2cccc(C)c2C)CC1 -16.7%

inhibition, active:
Cc1ccccc1OCC(O)CN1CCN(c2ccccn2)CC1 (stereo not drawn) 87.2%
O=C(Nc1cccc(-c2cscn2)c1)C1CCN(Cc2ccsc2)CC1 48.1%
Cc1cc(C)nc(NC(=O)C(C)N2C(=O)c3ccccc3C2=O)n1 (stereo not drawn) 35.4%
CCCCCOC(=O)NCCOC(=O)Nc1ccc(C(=O)OCC)cc1 33%
CC(C)C(=O)NCc1cc(-c2ccc(Cl)cc2)no1 41.7%
CN(C)S(=O)(=O)c1cccc(NC(=S)NCc2ccc3c(c2)OCO3)c1 51.6%
COc1cccc(C(=O)N2CCCC(CCC(=O)NCc3ccc(F)c(F)c3)C2)c1 (stereo not drawn) 34.4%
Clc1cccc(Cl)c1OCCOCCNCc1ccccc1 53%
OCC1(CCc2ccccc2)CCN(Cc2ccc3nsnc3c2)CC1 36.1%
Cc1cc(C(=O)NC2CCN(Cc3ccccc3)CC2)n[nH]1 74.1%
CCOC(=O)c1c(C)[nH]c(C)c1C(=O)CSc1nc(N)cc(N)n1 49.1%
Cc1ccccc1C(=O)NC(=S)NC1CC1 31.1%
CCN1CCN(c2nc(Nc3cccc(F)c3)nc(N)c2[N+](=O)[O-])CC1 73.4%
c1nc(COc2nsnc2N2CCOCC2)cs1 36.2%
CN(CC(=O)NC1CCN(Cc2ccccc2)CC1)S(=O)(=O)c1ccc(Cl)s1 68.5%
